Source: PubChem
RORg inh – inhibitors of mouse ROR gamma transcriptional activity; hit rate 5.4% among 310,000; Drosophila S2 Gal4-RORgamma UAS-luciferase reporter, 20 h; P51450; Potency, µM (top dose mostly 53.6 µM), inactives show at the top dose activity change, negative = inhibition, usual class: inhibitors; further: potency means the concentration at half of the fitted maximal effect; nearly all actives have a fitted effect of over 60% in size
Target sequence (P51450 whole entry, looked up, the tested form may be a part): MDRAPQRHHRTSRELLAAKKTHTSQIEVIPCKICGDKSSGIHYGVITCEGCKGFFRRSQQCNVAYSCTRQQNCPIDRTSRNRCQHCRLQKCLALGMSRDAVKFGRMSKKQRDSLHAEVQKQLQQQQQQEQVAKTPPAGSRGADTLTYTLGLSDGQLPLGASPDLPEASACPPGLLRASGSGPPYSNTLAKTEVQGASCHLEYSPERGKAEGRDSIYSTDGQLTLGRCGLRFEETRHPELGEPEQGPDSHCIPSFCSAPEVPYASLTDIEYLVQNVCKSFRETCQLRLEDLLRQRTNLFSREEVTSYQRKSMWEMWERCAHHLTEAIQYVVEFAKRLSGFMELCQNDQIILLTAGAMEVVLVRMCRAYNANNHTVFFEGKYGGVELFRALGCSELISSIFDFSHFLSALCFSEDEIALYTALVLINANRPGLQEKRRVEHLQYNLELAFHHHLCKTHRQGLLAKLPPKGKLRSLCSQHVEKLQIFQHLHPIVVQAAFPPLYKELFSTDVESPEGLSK
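A Gal4/UAS one-hybrid system in insect cells: metallothionein-promoter Gal4–ROR gamma fusion plus Photinus luciferase reporter. Copper sulfate 700 uM final, 20 hr ambient incubation, luminescent detection after 10 min with reagent.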
DT40 TDP1 CPT – DT40-hTDP1 cell growth loss with CPT | chicken DT40 Tdp1-/-;hTDP1 cells + 20 nM CPT, ATP luminescence, 48 h | hit rate 12% among 420,000 | Potency, µM (highest dose often 46.2 µM), without a hit: at the highest dose activity change, negative = growth inhibition, actives largely listed as inhibitors; further: potency means the concentration at half of the fitted maximal effect; nearly all actives have a fitted effect of over 55% in size
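Chicken DT40 Tdp1-/- cells complemented with human TDP1, 400 cells/well, exposed to compounds plus 20 nM camptothecin for at least 48 h at 37 C; viability read as ATP content by CellTiter-Glo luminescence.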
IL1B secr inh – inflammasome signaling inhibition, IL-1 beta readout; THP-1 LPS/ATP IL-1B secretion, AlphaLISA, 16 h; stronger effect = lower value; activity change, % at 57.5 µM; hit rate 4.7% among 360,000; in the data active means activity change below about -50%; inconclusive means mostly about -30% to -49%
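Secreted IL-1B measured by AlphaLISA bead assay after 16 h compound exposure of THP-1 cells; compounds (final up to 57.5 uM) added 1 h before LPS (250 ng/mL) and ATP (1.25 mM) stimulation; lower signal means less secretion.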
LDHA inh – LDHA (human) enzyme inhibition; purified LDHA, NADH/diaphorase-resazurin fluorescence; stronger effect = lower value; P00338; activity change, % (values are at about 110 or 230 µM); hit rate 0.15% among 480,000; in the data active means activity change below about -30%; inconclusive means mostly about -25% to -30%;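 further: plate controls were DMSO wells for no effect and wells without enzyme for full effect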
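LDH5 2 nM; NADH 0.06 mM, pyruvate 0.2 mM; 200 mM Tris pH 7.4, EDTA, Tween-20; 5 min RT. Detection: diaphorase 0.133 mg/mL + resazurin 37 µM, fluorescence ex540/em590 at 0 and 20 min; normalized to enzyme-free and DMSO wells.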
DT40 TDP1 no CPT – qHTS for Inhibitors of human tyrosyl-DNA phosphodiesterase 1 (TDP1): qHTS in cells in absence of CPT | DT40 Tdp1-/- hTDP1 cells, no CPT, ATP luminescence, 48 h | Potency, µM (doses to about 46.2 µM), without a hit: at the top dose activity change, negative = growth inhibition, actives largely listed as inhibitors | hit rate 15% among 420,000 | AID 686978, 2013; further: potency means the concentration at half of the fitted maximal effect; nearly all actives have a fitted effect of over 55% in size
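Readout: luminescence from CellTiter-Glo after 30 min in the dark at RT. Cells: DT40 Tdp1-/- with stable hTDP1, 400/well. Exposure: compounds alone, ≥48 hr, 37 °C.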
Gal4-VP16 FLuc – Gal4-VP16 reporter inhibition counter-screen; Drosophila S2 Gal4-VP16 UAS-luciferase, luminescence, 20 h; hit rate 3.5% among 310,000; AID 2546; Potency, µM (titrated, usually from 53.6 µM), without a hit: at the top dose activity, negative = inhibition, hits mostly inhibitors;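 further: Gal4-VP16 expression switched on by copper sulfate through the metallothionein promoter; potency means the concentration at half of the fitted maximal effect; nearly all actives have a fitted effect of over 50% in size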
* marks the source's active call; other numbers are inactive results; ? = inconclusive; . = no result given. Hits are enriched below; roughly 18% of the tested compounds scored in any of these assays. Unless noted, the call rests on the fitted dose curve; in most records, active means well fitted curve in the direction sought with a large enough effect; inconclusive means small, poorly fitted or top-dose-only effect, or another doubt; inactive means no such curve, though single readings can be large; an effect the other way counts as inactive or inconclusive. Unless noted, on the % scale 0 is the no-effect control and ±100 the full control effect.

SMILES	RORg inh	DT40 TDP1 CPT	IL1B secr inh	LDHA inh	DT40 TDP1 no CPT	Gal4-VP16 FLuc
COc1ccc(CCNC(=O)c2cccc(S(=O)(=O)N3CCCCC3)c2)cc1	?	?	24	-3	?	9%
CC(C)C(OC(=O)/C=C/c1cccc(F)c1)C(=O)NC(N)=O (stereo not drawn)	.	.	.	2	.	.
CC(=O)c1ccc(NC(=O)c2sc3nc(N4CCOCC4)c4c(c3c2N)CCCC4)cc1	24%	?	-8	4	21µM*	16%
COC(=O)CN1CCCC1Cc1cccc(OC)c1 (stereo not drawn)	.	.	.	-1	.	.
CCCCCCSC1=C(C#N)C(c2ccc(CC)cc2)CC(=O)N1 (stereo not drawn)	.	.	.	1	.	.
S=C(NCCc1ccccn1)Nc1cc(Cl)cc(Cl)c1	5µM*	-27%	-77*	-3	-16%	?
COC(=O)c1c(C)[nH]c(C(=O)Cn2nnc(-c3ccc(C(C)C)cc3)n2)c1C	.	.	.	-3	.	.
N#Cc1c(SCC(=O)N2CCOCC2)nc(N2CCOCC2)c2c1CCCC2	.	.	.	10	.	.
CCc1ccccc1NC(=O)CN1CCCN(Cc2cc(C)ccc2C)S1(=O)=O	.	15µM*	.	-6	16µM*	.
CCOC(=O)c1ccc(NC(=O)c2ccc3c(c2)NC(=O)c2ccccc2S3)cc1	.	-19%	.	-3	0%	.
CNC(=O)CN(C)C(=O)CCc1ncc(-c2ccccc2F)o1	.	.	.	-4	.	.
CCN(CC(=O)NCCc1ccc(F)cc1)Cc1nc2ccccc2c(=O)[nH]1	7.9µM*	?	11	-9	-26%	?
CN(C)S(=O)(=O)c1ccc(Cl)c(C(=O)Nc2cccc3cccnc23)c1	.	.	.	-9	.	.
S=C(Nc1ccccc1)N1CCN(C/C=C/c2ccccc2)CC1	11µM*	-26%	11	4	?	?
CCOc1ccc(/C=N/NC(=O)Cc2ccccc2)cc1CN1CC2CC(C1)c1cccc(=O)n1C2 (stereo not drawn)	.	?	-104*	1	21µM*	.
CN(Cc1ccccc1)C(=O)C1CCCN(Cc2cccc3ccccc23)C1 (stereo not drawn)	.	.	.	2	.	.
CSCCCNC(=S)N1CCc2ccccc2C1	3.5µM*	-2%	-17	-2	11%	?
COc1cc(C=CC(=O)c2cc(OC)c(OC)c(OC)c2)cc(OC)c1OC	.	5.8µM*	0	-6	5.8µM*	.
Cc1cc(Br)ccc1NC(=O)CNC(=O)CN1C(=O)NC2(CCCCCC2)C1=O	-1%	-30%	-3	-12	-16%	2%
C[C@@H](C(=O)Nc1nc(-c2ccccn2)cs1)N1C(=O)C2CCCCC2C1=O (stereo partly drawn)	13µM*	?	69	10	?	?
COc1cccc(-c2c(C(=O)N/N=C/c3ccc(C)s3)nnn2-c2nonc2N)c1	2.5µM*	-1%	-16	0	-21%	5.6µM*
CCCCCCCCCNC(=O)c1nccnc1N	.	.	.	6	.	.
CN(C)CCOc1ccc(C(C)(C)c2ccccc2)cc1	-12%	?	4	-38*	?	5%
O=C(Nc1ccc(S(=O)(=O)N2CCCC2)cc1)c1ccc(OCC2CCCO2)cc1 (stereo not drawn)	-3%	-13%	-11	-3	-14%	?
CCCn1c(SCC(=O)Nc2nc3ccccc3s2)nc2c1c(=O)n(C)c(=O)n2C	0%	23µM*	0	-4	23µM*	-2%
SMILES	RORg inh	DT40 TDP1 CPT	IL1B secr inh	LDHA inh	DT40 TDP1 no CPT	Gal4-VP16 FLuc
Cc1cc(C)cc(OCCn2c(CN(C)C(=O)c3ccco3)nc3ccccc32)c1	.	.	.	-3	.	.
O=C(N[C@H]1CCC(=O)N([C@H](CSc2ccc(Br)cc2)Cc2ccccc2)CC1)OCc1ccccc1	.	?	-23	-7	18µM*	.
CN(CC(=O)Nc1nccs1)S(=O)(=O)c1ccc(Br)cc1	.	.	.	-3	.	.
COc1ccc(NC(=S)NC(NC(C)=O)C(Cl)(Cl)Cl)c([N+](=O)[O-])c1 (stereo not drawn)	?	3%	-54*	-7	-19%	-2%
CC(C)N(Cc1c(O)ccc2c(=O)c(-c3ccc(Cl)cc3)coc12)C(C)C	9%	2.1µM*	-4	-8	8.2µM*	-5%
CS(=O)(=O)Nc1cccc(-c2nc(Nc3ccccc3)c3ccccc3n2)c1	13%	9.2µM*	.	.	4.6µM*	-13%
COc1ccc(-c2noc(CSc3nnc(C)n3-c3ccc(C)c(C)c3)n2)c(OC)c1	.	?	.	-12	18µM*	.
CC(C)Cc1nnc2sc(-c3cc4ccccc4[nH]3)nn12	.	.	.	5	.	.
CC(C)C(NC(=O)c1cnn(C)c1)c1ccc(F)cc1 (stereo not drawn)	.	.	.	2	.	.
Cc1cc(C)nc(N/N=C/C=C/c2ccccc2)n1	1.3µM*	?	0	-2	?	7.9µM*
CN(C)c1nc(C(=O)NN)nc(N(C)C)n1	-36%	2%	-8	2	-2%	-1%
COc1ccc(NC(=O)CCS(=O)(=O)c2nc(-c3ccc4c(c3)OCO4)cc(C(F)(F)F)n2)c(OC)c1	.	?	.	-18	?	.
Cc1ccc(S(=O)(=O)N2CCCC2C(=O)Nc2ccc(Br)cc2)cc1 (stereo not drawn)	.	?	.	-1	15µM*	.
Cc1ccc(-c2cn3c4ccccc4nc3n2CCCN2CCCC2)cc1	.	.	.	-4	.	.
Cn1c(NCc2ccc3c(c2)OCO3)nc2c1c(=O)n(Cc1ccccc1)c(=O)n2C	.	.	.	5	.	.
CN(C)c1ccc(/C=C/c2ccnc3ccccc23)cc1Cl	.	?	.	.	10µM*	.
O=C1/C(=C/c2cccc3ccccc23)Cc2ccccc21	.	.	.	4	.	.
CC(=O)NC1(C(=O)NCC(=O)NC(C)(C)C)CCCCC1	.	.	.	3	.	.
O=c1c2ccccc2nnn1CSc1nnc(-c2cccs2)n1Cc1ccccc1	14%	29µM*	?	-2	23µM*	3%
Cc1ccc(NS(=O)(=O)c2c(C)nc3sccn3c2=O)cc1Cl	.	.	.	-18	.	.
COC(=O)c1cc(C2CC2)nc2onc(-c3ccc(F)cc3)c12	.	.	.	13	.	.
Cc1noc(C)c1-c1ccc2ncnc(NC3CCCc4ccccc43)c2c1 (stereo not drawn)	28µM*	.	.	.	.	-4%
COc1cc2c(cc1NC(=O)COC(=O)[C@@H](NC(=O)c1ccccc1F)C(C)C)oc1ccccc12	10µM*	?	0	1	21µM*	11µM*
CCCSc1nc2sc3c(c2c(=O)[nH]1)CCN(Cc1ccccc1)C3	13%	?	38	0	21µM*	-4%
